Rows were chosen to be rich in hits. Some 3.9% of all compounds tested hit in one or more screens of this group.
TWEAK Fn14 block: blocks TWEAK-Fn14 interaction in a reporter cell assay; TWEAK-stimulated Fn14 reporter cells, luciferase luminescence, 8 h; inhibition, % at 10 µM; 360,000 compounds, 2% hits; AID 1159606; in the data active means inhibition above about 50%
CF NFkB inh: blocks PAF-induced NF-kB reporter in cystic fibrosis cells; KKLEB NF-kB-GFP reporter, GFP fluorescence overnight; 360,000 compounds, 0.86% hits; inhibition, % at 5 µM;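 active means at least 50% inhibition at 5 µM, scaled per plate between neutral and stimulator controls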;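 further: PAF is a Pseudomonas aeruginosa culture filtrate used as stimulus; plate controls were PAF-stimulated DMSO wells for no effect and unstimulated DMSO wells for full effect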
Peg3 promoter: Peg3 promoter activity inhibition. inhibition, % at 20 µM. AID 588405. 360,000 compounds, 1.7% hits. HeLa PEG-Prom luciferase reporter, luminescence, overnight;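 active means inhibition of at least 50% at 20 µM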
KKLEB tox: counter-screen for CF NF-kB inhibitors: cytotoxicity; KKLEB CF airway cells viability, ATPlite luminescence, overnight; active compounds read low; cells stimulated with P. aeruginosa culture filtrate; activity change (cytotoxicity), % at 5 µM; 360,000 compounds, 0.36% hits;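 active means corrected activity change at or below -50% at 5 µM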
HIF-2a block: blocks HIF-2a reporter activity; AID 624352; 360,000 compounds, 0.72% hits; 786-0 RCC cells HIF-2a reporter, luciferase luminescence, overnight; inhibition, % at 18.8 µM;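 active means inhibition of the luminescence signal of 40% or more relative to plate controls, in a single-dose primary screen at 18.75 µM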
TROY NFkB inh: blocks TROY-dependent signaling in reporter cells; 360,000 compounds, 0.98% hits; Q293 LMP1-TROYcd NF-kB luciferase reporter, 4 h; AID 1347056; inhibition, % at 10 µM;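 active means compounds whose plate-normalised and pattern-corrected inhibition of the luciferase reporter signal at the single screening dose is 50% or more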
* hit, by the source's call; . = no result given.

SMILES | TWEAK Fn14 block | CF NFkB inh | Peg3 promoter | KKLEB tox | HIF-2a block | TROY NFkB inh
Cc1csc(NC(=O)CCCNC(=O)c2ccc(Cl)cc2)n1 | -8 | -14 | -17 | 4 | -9 | -21
COc1cc(NC(=O)COc2ccc(-n3ccnc3)cc2)cc(OC)c1 | 2 | 10 | 21 | -15 | 0 | 17
O=C(Nc1ccccc1C(F)(F)F)N1CCC(N2CCCCC2)CC1 | 84* | -1 | 7 | 13 | 9 | .
CCN(CC)c1ccc(/C=N/NC(=O)c2nnn(-c3nonc3N)c2C(C)C)c(O)c1 | -10 | 41 | 53* | -26 | 1 | 11
COC(=O)c1ccc(NC(=O)c2cc3sccc3n2C)cc1 | 56* | -16 | -161 | 7 | -106 | -24
CN(C)/C=C/C(=O)c1ccc(N2CCN(c3ncc(C(F)(F)F)cc3Cl)CC2)cc1 | 19 | 15 | 73* | 8 | 11 | 0
CCOc1ccc(CN(C)CC(=O)Nc2cc(C)c(C)cc2[N+](=O)[O-])cc1 | 44 | -24 | -119 | -8 | -68 | 67*
CCC(Cc1ccccc1)NC(=O)CCc1ccccc1 (centres undefined) | -26 | 12 | 4 | -4 | 9 | 5
COC(=O)c1c(-c2ccc(C)cc2)csc1NC(=O)Cc1ccc(OC)c(OC)c1 | 57* | 3 | 19 | -6 | 18 | 42
O=C(NCCCN1CCOCC1)C(=O)N/N=C/c1c(Cl)cccc1Cl | 17 | 4 | 16 | 4 | 23 | -18
CCOC(=O)c1c(CSc2ccc(CC)cc2)oc2ccc(O)c(CN(C)C)c12 | 28 | 38 | 98* | -21 | 6 | 26
CC(C)[n+]1ccn(C2=C([O-])c3ccccc3C(=O)/C2=N\S(=O)(=O)c2ccccc2)c1 | 12 | -1 | 1 | -2 | -17 | -4
COc1cccc(/C=C2\SC(=S)N(CCCC(=O)N(CCO)c3ccccc3)C2=O)c1 | 28 | 13 | 79* | 1 | 86* | 45
CCc1ccc(/C=C2\SC(=S)N(CCCC(=O)N(CCO)c3ccccc3)C2=O)cc1 | 36 | 20 | 76* | -17 | 65* | 35
Cc1cc2nc(-c3ccc(SCC(=O)N4CCc5ccccc54)nc3)[nH]c2cc1C | 10 | 29 | 114* | -52* | -211 | 0
Cc1cc(C)nc(SC2=CS(=O)(=O)c3ccccc32)n1 | 53* | 30 | 34 | -4 | -4 | 15
Cc1ccc(NC(=O)c2cccc(Oc3ccc([N+](=O)[O-])cc3)c2)c(C(=O)O)c1 | 4 | 5 | 20 | -4 | 14 | 30
CCCC(=O)O[C@]1(C(=O)CO)CC[C@H]2[C@@H]3CCC4=CC(=O)CC[C@]4(C)[C@H]3[C@@H](O)C[C@@]21C | -12 | 95* | -1 | 12 | 23 | 21
COc1ccccc1/C=C1\SC(=S)N(CCC(=O)NC2=NCCS2)C1=O | 25 | -13 | 9 | 12 | 72* | 28
COc1ccc(N2CCN(CCNC(=O)c3ccc4nc5ccccc5c(=O)n4c3)CC2)cc1 | 37 | 2 | 10 | -15 | 0 | 13
O=C1[C@@H]2[C@@H](CN3CN(c4ccccc4)N=C(c4ccccc4)[C@@]23c2ccccc2)C(=O)N1c1ccccc1 | -18 | 4 | 13 | 3 | -8 | -2
CN(Cc1cc(Cl)cc(Cl)c1)CC(C(=O)c1ccccc1)c1ccccc1 (centres undefined) | 15 | 8 | 26 | -2 | 39 | -12
COc1ccc(-c2csc(-c3ccccc3)n2)c(OC)c1 | 56* | -19 | -320 | -2 | -284 | -11
O=S(=O)(NN=C1CCCCCC1)c1ccc(Cl)cc1 | 9 | 6 | -5 | -4 | 9 | -7
COc1cc(/C=C/c2ccc3cccc(O)c3n2)cc(Cl)c1OC | -22 | -6 | -45 | -4 | -314 | -11
SMILES | TWEAK Fn14 block | CF NFkB inh | Peg3 promoter | KKLEB tox | HIF-2a block | TROY NFkB inh
Cc1ccc(NC(=O)CC2CS(=O)(=O)CC2CC(=O)Nc2ccc(C)c(C)c2)cc1C (centres undefined) | 5 | -17 | 13 | 6 | 11 | 6
Cc1ccc(S(=O)(=O)N2CCN(c3ccccc3)CC2)cc1C(=O)NC1CCCCC1 | 1 | 1 | 16 | 12 | 17 | 23
COc1ccc(-c2cc(=O)c3cc(OC)ccc3o2)cc1 | 65* | -13 | -85 | -51* | -89 | 7
CCc1cc(-c2[nH]ncc2-c2ccc([N+](=O)[O-])cc2)c(O)cc1OC | 39 | 36 | 31 | -6 | 20 | 44
Cc1ccc(NC(=O)c2ccc(OC(F)(F)F)cc2)cc1S(=O)(=O)N(C)C | 52* | -2 | -28 | 6 | -26 | 13
CCOC(=O)c1ccc(NS(C)(=O)=O)cc1 | 82* | 3 | 11 | 0 | 9 | .
CCn1c(SC)nnc1C1CCN(CC(=O)Nc2ccccc2N2CCOCC2)CC1 | -19 | -16 | 9 | 16 | -9 | -9
Cc1ccc(Nc2nc(-c3ccccc3)cs2)nc1 | 75* | -14 | -142 | -13 | -75 | 35
CCN(CC)C(=O)[C@H]1CC(CC(=O)NCCCn2ccnc2)C(=O)N2CCc3c([nH]c4ccccc34)[C@]12C (some centres undefined) | 4 | -1 | -8 | 16 | 6 | -24
O=C(C[n+]1cc(-c2ccc(F)cc2)n2c1CCC2)c1cccs1 | -24 | -4 | -286 | -2 | -332 | -39
Cc1ccc(N=C/C(C(=O)C(F)(F)F)=C(\O)c2cccs2)cc1 | 83* | -7 | -273 | 0 | -237 | -42
CC(C)c1nc(SCC(=O)N2CCN(c3ccccc3)CC2)c2c(=O)n(C)c(=O)n(C)c2n1 | 18 | -5 | 48 | -3 | 19 | 31
Nc1c(N(CCC2=CCCCC2)C(=O)COc2ccc([N+](=O)[O-])cc2)c(=O)[nH]c(=O)n1Cc1ccccc1 | 8 | 6 | 84* | -27 | 0 | 7
CC(C)Cc1nc(N2CCN(C(=O)c3ccco3)CC2)c(C#N)c2c1CCCC2 | -12 | 6 | 8 | -8 | 9 | 53*
Cc1ccc(NC(=S)Nc2cccc3ccccc23)cc1 | 40 | -11 | -157 | 4 | -142 | 66*
COc1cc(/C=C2\CCC/C(=C\c3ccc(O)c(OC)c3)C2=O)ccc1O | 85* | -11 | 105* | -16 | 81* | 47
N#Cc1c(N)nc(SCC(=O)NC2CCCCC2)c(C#N)c1-c1ccc(Cl)cc1 | 12 | -2 | 74* | 6 | -4 | 1
Cc1ccnc(NC(=O)COc2ccc3c(c2)CCC3)c1 | 79* | 28 | -109 | -46 | -29 | 40
O=C(Nc1ncnc2c1C(c1ccccc1)c1c(ccc3ccccc13)O2)c1ccccc1 (centres undefined) | 54* | 39 | 34 | -15 | 17 | 13
CN(C)S(=O)(=O)c1ccc(Cl)c(C(=O)OCC(=O)NC(=O)c2cccn2C)c1 | -11 | 3 | 9 | 1 | 18 | 13
